Experiment [1] in a line: qHTS assay for small molecule activators of the p53 signaling pathway (AID 651743; active means well fitted activation curve with a large enough effect in the signal ratio, not every such curve was filed as active; the % refers to the signal ratio; further: series mostly up to about 92 µM; % of control where 0% means no effect). As to conditions: HCT-116 p53RE-bla, beta-lactamase FRET ratio, 16 h; activation: hits give high values. In outline:
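HCT-116 p53RE-bla, 4,000 cells/well; 5 h settle; cpd/DMSO 16 h, 37 C; LiveBLAzer B/G 2 h RT; fluorescence intensity.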
A general note: Quantitative high-throughput screening tests each substance at several concentrations.

A short description of experiment [2]: qHTS assay for small molecule activators of the nuclear factor-kappa B (NF-kB) signaling pathway (AID 651749; active means well fitted activation curve with a large enough effect in the signal ratio; the % refers to the signal ratio; further: series mostly up to about 77 µM; % of control where 0% means no effect). The conditions noted are these: NF-kB-bla ME-180 cells, beta-lactamase FRET ratio, 16 h; hits give high values. In outline: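 Incubation lasted 16 hr at 37C in 5% CO2 after 23 nL compound addition to ME-180 NF-kB-bla cells. Activation appears as beta-lactamase-mediated FRET loss.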

A short description of experiment [3]: qHTS assay for small molecule disruptors of the mitochondrial membrane potential - 1 hr assay (AID 651754; calls by dose curve; further: nearly all actives have a fitted effect of over 35% in size; further: potency means the concentration at half of the fitted maximal effect). In outline: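 HepG2 cells, attached overnight at 37C, were exposed to compound or DMSO vehicle for 1 hr at 37C, 5% CO2, then stained with Mito-MPS dye for 30 min. Red aggregate versus green monomer fluorescence reports membrane potential.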
Experiment [4] in a line: qHTS assay for small molecule disruptors of the mitochondrial membrane potential - 5 hr assay (AID 651755; calls by dose curve; further: nearly all actives have a fitted effect of over 40% in size; further: potency means the concentration at half of the fitted maximal effect). In outline:
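HepG2 cells (2,000/well), attached overnight, exposed to compound 5 hr at 37C, then Mito-MPS dye 30 min. Fluorescence read for monomers (490/535 nm) and aggregates (540/590 nm).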

In experiment [5] the target is Tumor necrosis factor (Homo sapiens) (UniProt P01375). The experiment in a line: qHTS assay to identify small molecules that stimulate Tumor Necrosis Factor-alpha (TNF-alpha) secretion (AID 651757; active means well fitted curve in the direction sought with a large enough effect in the signal ratio; the % refers to the signal ratio; further: 0% is about no effect). Summed up: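 THP-1 cells were exposed to compounds for 17 hrs at 37 C, after which secreted TNF-alpha was measured by homogeneous HTRF (TR-FRET) using cryptate- and XL665-labeled anti-TNF-alpha antibodies, read after 3 hr at room temperature.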

The nature of experiment [6]: qHTS assay for environmental chemicals that activate the Aryl hydrocarbon Receptor (AhR) signaling pathway (AID 651777). Further: % of control where 0% means no effect; nearly all actives have a fitted effect of over 15% in size. The conditions noted are these: 1A2-DRE human hepatoma cells, luciferase, 24 h; activation: hits give high values. Summed up: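 Stable CYP1A2 promoter/DRE-luciferase human hepatoma line treated 24 hr; One-Glo luminescence, 30 min RT.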
Experiment [7] concerns the target Nuclear receptor ROR-gamma (Homo sapiens) (UniProt P51449). The experiment in a line: qHTS assay for small molecule antagonists of the retinoid-related orphan receptor gamma (ROR-gamma) signaling pathway (AID 651802). Further: nearly all actives have a fitted effect of over 60% in size. Further: potency means the concentration at half of the fitted maximal effect. In outline:
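CHO cells carrying TET-inducible ROR-gamma and an ROR response element–luciferase reporter were exposed to compound, then induced with doxycycline. After 16hr at 37C, luminescence was read; lower signal indicates antagonism.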

A short description of experiment [8]: qHTS assay for small molecule antagonists of the retinoid-related orphan receptor gamma (ROR-gamma) signaling pathway - cell viability counter screen (AID 720652; active means well fitted curve in the direction sought with a large enough effect in the repeat runs; an effect the other way counts as inactive or inconclusive;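 further: compound exposure lasted 16 hr before ATP read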; further: potency means the concentration at half of the fitted maximal effect). Summed up:
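Counter screen in CHO cells carrying TET-inducible ROR-gamma and an ROR response element-luciferase reporter; cells plated 5 hr, compound pinned, doxycycline added, then 16 hr at 37 C. Viability read as intracellular ATP by CellTiter-Glo luminescence.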

The nature of experiment [9]: qHTS assay for small molecule agonists of the antioxidant response element (ARE) signaling pathway (AID 651741; active means well fitted activation curve with a large enough effect in the signal ratio; the % refers to the signal ratio; further: potency means the concentration at half of the fitted maximal effect; on activation: % of control where 0% means no effect). In outline:
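HepG2 ARE-bla cells plated at 2,000 cells/well and incubated 5 h at 37 C/5% CO2 received 23 nL compound in DMSO. After 16 h at 37 C, LiveBLAzer B/G FRET substrate was applied for 2 h at room temperature and fluorescence read.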

In experiment [10] the target is Arylsulfatase A (Homo sapiens) (UniProt P15289). The experiment in a line: qHTS screen for enhancers of Arylsulfatase A (ASA1): LOPAC Validation Assay (AID 720538). Summed up:
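First, ASA-I179S fibroblasts from an MLD patient adhered for 6 hrs. Next, compounds were added for 48h. Then pNCS substrate (0.5mM final) with lysis buffer reacted 14h at room temperature before NaOH stop and fluorescence measurement.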

Experiment [11] in a line: qHTS for compounds that reverse cellular toxicity of Amyloid beta (A-beta) peptide in yeast: LOPAC Validation Assay (AID 720559).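 Further: plate controls were DMSO for no effect and equimolar ferric chloride plus clioquinol rescue for full effect.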 Summed up: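 Activity is expressed relative to DMSO and an equimolar ferric chloride/clioquinol mix. Compounds were pinned into medium with A-beta-expressing yeast, grown 48 hr at 30 C, then read by absorbance at 600 nm.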
Experiment [12] can be described thus: qHTS for Activators of Parkin Expression: LOPAC Validation Assay (NLuc Reporter) (AID 720572;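 further: 0% = DMSO and 100% = positive control compound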). In outline: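 Neuronal cells with a Parkin promoter-driven FLuc/NLuc coincidence reporter were treated 24 h at 37 C in 7-point dose response (LOPAC). NLuc luminescence read after FLuc; signals normalized to DMSO and positive control (100%).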
A short description of experiment [13]: qHTS for Activators of Parkin Expression: LOPAC Validation Assay (FLuc Reporter) (AID 720573;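 further: 0% = DMSO and 100% = positive control compounds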). In outline: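 A neuronal cell line harbouring FLuc and NLuc reporters behind the Parkin promoter was exposed to compounds for 24 h. Firefly luciferase signal, measured after 10 min with detection reagent, was scaled to DMSO and positive-control wells.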
Experiment [14] concerns the target T1, Hexokinase-4 (Homo sapiens) + Glucokinase regulatory protein (Homo sapiens) (UniProt P35557+Q14397). The experiment in a line: qHTS assay for inhibitors of recombinant human GCK-GKRP interaction: Diaphorase-coupled assay (AID 743205). Summed up: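 Inhibitors of the GCK–GKRP complex relieve GKRP suppression of GCK, detected through a G6PDH–diaphorase cascade reducing resazurin. Human GST-GCK and FLAG-GKRP are used at 10 nM with 5 mM glucose and 0.4 mM ATP.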

In experiment [15] the target is T1, Hexokinase-4 (Homo sapiens) + Glucokinase regulatory protein (Homo sapiens). The experiment in a line: qHTS assay for inhibitors of recombinant human GCK-GKRP interaction: ADP-Glo assay (AID 743206).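 Further: plate controls were DMSO plus enzyme for no effect and no enzyme for full effect.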 Summed up:
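GST-GCK and FLAG-GKRP (15 nM each in the dispensed mix, with 2 uM S6P) react with 0.4 mM ATP and 5 mM glucose (final) in Hepes pH 7.6 for 60 min at room temperature. ADP is measured by ADP-Glo luminescence.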

For experiment [16] the target is unchanged. The experiment in a line: qHTS assay for inhibitors of recombinant human GCK-GKRP interaction: HTRF assay (AID 743207).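 Further: 0% = DMSO with GCK present and -100% = DMSO wells lacking GCK.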 Summed up: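 Steps: dispense GCK–GKRP complex (5 nM each, GST- and FLAG-tagged) with 2 uM S6P; pin in compounds; add XL665/Eu-cryptate-labelled antibodies; incubate 60 min at room temperature; read time-resolved FRET at 665 and 615 nm.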

Experiment [17] in a line: qHTS assay to identify small molecules that stimulate interleukin-8 (IL-8) secretion (AID 651758; active means well fitted activation curve with a large enough effect in the signal ratio; the % refers to the signal ratio; further: 0% is about no effect). In outline: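 THP-1 cells (2000/well) exposed to compound 16 h at 37 C; secreted IL-8 then detected by HTRF with cryptate- and XL665-labelled anti-IL-8 antibody pair after 1-3 h at room temperature.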
The nature of experiment [18]: qHTS assay for small molecule agonists of the antioxidant response element (ARE) signaling pathway measured by Nrf2-dependant transcriptional activity (AID 720636; active means well fitted curve in the direction sought with a large enough effect in the repeat runs; an effect the other way counts as inactive or inconclusive;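 further: HepG2 cells with an ARE-driven luciferase reporter; % of control where 0% means no effect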). In outline:
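Reporter gene assay, HepG2 ARE-luc: 16 hr compound, 37 C, 5% CO2; read-out luciferase luminescence.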

The target in experiment [19] is Peroxisome proliferator-activated receptor alpha (Homo sapiens) (UniProt Q07869). The experiment in a line: qHTS assay for small molecule agonists of the peroxisome proliferator-activated receptor alpha (PPARalpha) signaling pathway (AID 651778). Further: % of control where 0% means no effect. The conditions noted are these: PathHunter PPARalpha complementation, chemiluminescence, 6 h; hits give high values. In outline:
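Enzyme-fragment complementation assay in which ligand-bound PPARalpha translocates and forms an active enzyme that generates chemiluminescence. Cells were plated overnight, exposed to compound for 6 hr at 37 C, and then given detection reagent for 60 min at room temperature.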

The structures appear in SMILES notation. Where “and” joins values, the source holds several entries; their conditions need not be identical. Identical values can stand only once. A number with no mark means an inactive call. Results filed as inconclusive are left out. Calls of active or inactive are those of the source. Unless noted, the call rests on the fitted dose curve; in most records, active means well fitted curve in the direction sought with a large enough effect; inconclusive means small, poorly fitted or top-dose-only effect, or another doubt; inactive means no such curve, though single readings can be large; an effect the other way counts as inactive or inconclusive.

Sequence of Arylsulfatase A (Homo sapiens) (P15289 whole entry, looked up): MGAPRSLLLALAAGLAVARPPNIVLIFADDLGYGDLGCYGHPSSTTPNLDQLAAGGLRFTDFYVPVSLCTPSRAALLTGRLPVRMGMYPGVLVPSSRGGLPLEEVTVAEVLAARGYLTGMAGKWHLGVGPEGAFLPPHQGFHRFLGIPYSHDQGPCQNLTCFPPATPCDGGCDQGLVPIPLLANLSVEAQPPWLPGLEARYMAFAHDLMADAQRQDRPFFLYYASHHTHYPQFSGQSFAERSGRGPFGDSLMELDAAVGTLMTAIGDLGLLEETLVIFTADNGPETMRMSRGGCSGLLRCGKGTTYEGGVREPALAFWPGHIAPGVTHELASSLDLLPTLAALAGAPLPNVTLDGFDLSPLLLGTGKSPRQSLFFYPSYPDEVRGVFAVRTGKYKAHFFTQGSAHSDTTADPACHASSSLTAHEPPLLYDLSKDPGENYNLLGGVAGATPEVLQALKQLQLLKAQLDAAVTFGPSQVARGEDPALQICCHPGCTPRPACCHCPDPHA
Sequence of Nuclear receptor ROR-gamma (Homo sapiens) (P51449 whole entry, looked up): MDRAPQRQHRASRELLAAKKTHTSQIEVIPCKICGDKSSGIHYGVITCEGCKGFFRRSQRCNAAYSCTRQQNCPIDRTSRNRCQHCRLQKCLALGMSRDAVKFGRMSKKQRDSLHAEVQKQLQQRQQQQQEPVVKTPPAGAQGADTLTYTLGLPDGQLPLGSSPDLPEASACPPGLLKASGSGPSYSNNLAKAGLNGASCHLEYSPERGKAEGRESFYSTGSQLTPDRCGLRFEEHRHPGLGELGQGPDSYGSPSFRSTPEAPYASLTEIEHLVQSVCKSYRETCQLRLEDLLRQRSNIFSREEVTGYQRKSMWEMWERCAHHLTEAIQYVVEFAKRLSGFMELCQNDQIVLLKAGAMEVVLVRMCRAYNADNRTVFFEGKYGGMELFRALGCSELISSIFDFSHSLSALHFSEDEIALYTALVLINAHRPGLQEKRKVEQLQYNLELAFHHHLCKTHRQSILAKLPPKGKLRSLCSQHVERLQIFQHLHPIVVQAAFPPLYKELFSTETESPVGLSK
Sequence of Tumor necrosis factor (Homo sapiens) (P01375 whole entry, looked up): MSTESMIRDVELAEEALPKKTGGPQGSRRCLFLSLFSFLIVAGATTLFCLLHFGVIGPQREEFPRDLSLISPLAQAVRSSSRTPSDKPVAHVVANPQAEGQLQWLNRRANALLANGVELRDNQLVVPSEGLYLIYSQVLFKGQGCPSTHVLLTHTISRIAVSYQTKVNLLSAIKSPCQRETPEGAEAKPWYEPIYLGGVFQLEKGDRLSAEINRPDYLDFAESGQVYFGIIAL
T1 sequence (P35557 whole entry, looked up): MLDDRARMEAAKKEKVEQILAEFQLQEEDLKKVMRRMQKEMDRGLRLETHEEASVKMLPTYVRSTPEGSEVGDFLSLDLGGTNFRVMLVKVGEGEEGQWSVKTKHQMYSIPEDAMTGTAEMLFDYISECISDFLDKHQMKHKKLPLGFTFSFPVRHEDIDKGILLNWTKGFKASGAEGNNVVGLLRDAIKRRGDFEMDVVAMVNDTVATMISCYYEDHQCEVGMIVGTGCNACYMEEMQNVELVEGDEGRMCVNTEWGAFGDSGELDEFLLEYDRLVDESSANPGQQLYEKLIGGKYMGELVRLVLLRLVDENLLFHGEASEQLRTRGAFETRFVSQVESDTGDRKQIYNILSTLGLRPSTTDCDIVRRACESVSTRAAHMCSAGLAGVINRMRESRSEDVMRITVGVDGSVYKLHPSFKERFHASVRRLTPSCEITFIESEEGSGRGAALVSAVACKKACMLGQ
T1 sequence (Q14397 whole entry, looked up): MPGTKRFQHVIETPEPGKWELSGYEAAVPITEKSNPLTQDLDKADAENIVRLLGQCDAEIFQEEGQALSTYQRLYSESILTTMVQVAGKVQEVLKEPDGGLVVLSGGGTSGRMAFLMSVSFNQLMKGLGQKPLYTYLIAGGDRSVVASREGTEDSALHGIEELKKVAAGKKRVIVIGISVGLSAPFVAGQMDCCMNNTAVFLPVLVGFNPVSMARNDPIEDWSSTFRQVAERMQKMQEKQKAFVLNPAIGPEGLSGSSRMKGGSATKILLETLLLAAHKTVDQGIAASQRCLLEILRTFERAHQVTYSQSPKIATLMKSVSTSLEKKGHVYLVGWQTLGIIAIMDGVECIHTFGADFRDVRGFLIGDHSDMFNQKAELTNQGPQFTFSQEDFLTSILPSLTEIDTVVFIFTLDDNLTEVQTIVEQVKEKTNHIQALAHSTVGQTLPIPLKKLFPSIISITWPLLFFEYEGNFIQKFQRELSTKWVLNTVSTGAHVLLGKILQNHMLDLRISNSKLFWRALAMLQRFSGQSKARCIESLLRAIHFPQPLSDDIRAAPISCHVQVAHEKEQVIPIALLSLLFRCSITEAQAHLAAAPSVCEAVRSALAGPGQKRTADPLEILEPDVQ
Sequence of Peroxisome proliferator-activated receptor alpha (Homo sapiens) (Q07869 whole entry, looked up, the tested form may be a part): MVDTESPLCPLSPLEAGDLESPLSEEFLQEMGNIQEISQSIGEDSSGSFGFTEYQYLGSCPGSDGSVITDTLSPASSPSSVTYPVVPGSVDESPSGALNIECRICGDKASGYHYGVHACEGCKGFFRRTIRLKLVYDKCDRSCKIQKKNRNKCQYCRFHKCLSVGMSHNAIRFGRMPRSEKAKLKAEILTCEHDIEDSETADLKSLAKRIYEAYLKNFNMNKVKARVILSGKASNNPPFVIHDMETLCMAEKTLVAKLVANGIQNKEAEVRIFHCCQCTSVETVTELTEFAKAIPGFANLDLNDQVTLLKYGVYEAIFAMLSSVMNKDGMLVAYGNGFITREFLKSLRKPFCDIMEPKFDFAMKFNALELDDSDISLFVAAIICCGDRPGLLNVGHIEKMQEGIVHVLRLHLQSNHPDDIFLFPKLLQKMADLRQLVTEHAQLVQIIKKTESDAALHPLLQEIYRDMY

Turning to `O=C/C=C/c1ccccc1`, the activation is -1.3% and 1.6% in experiment [1]; -1.46% and -0.692% in [2]; 2.17% and 1.64% in experiment [6]. For the same molecule, the Potency result in experiment [3], in experiment [4], in experiment [7] and in experiment [8] was “inactive” throughout. Moreover, the outcome in experiment [5] was inactive.
In the case of `O=C(O)c1cc[c]([Hg][Cl])cc1`, the Potency in experiment [9] is 30.6 µM (active). The values for the activation in [1], in experiment [2] and in experiment [6] were 10.2%, 4.33% and -2.48%, respectively. Further, the Potency entry in experiment [10], in experiment [12] and in [14] was “inactive” in each case. In addition, the call in [11], in [13], in [15] and in experiment [16] was inactive.
`ClC(Cl)(Cl)Cl`: the Potency entry in experiment [9], in experiment [3], in experiment [4], in experiment [17], in experiment [7] and in [18] was “inactive” throughout. In experiment [8], the Potency result is “inactive”. The activation in experiment [1] was -0.523% and 1.98%; in experiment [2], 2.09% and -0.921%; in [6], -0.636% and 0.214%. Also, the molecule was called inactive in experiment [5].
For the molecule `Cc1o[nH]c(=O)c1CC(N)C(=O)O` (stereo unspecified), the Potency result in experiment [10], in experiment [12] and in experiment [14] was “inactive” throughout. Moreover, the molecule was called inactive in [11], in [13], in [15] and in experiment [16].
For `CCOC(=O)c1ncn2c1[C@@H]1CCCN1C(=O)c1cc(OC)ccc1-2`, the Potency entry in experiment [10], in [12] and in [14] was “inactive” each time. The molecule was called inactive in [11], in experiment [13], in experiment [15] and in [16].
Take `O=C1CCO1`: the activation in experiment [2] is -0.561%; in experiment [6], 1.44%. Also, the Potency result in [3], in experiment [4], in experiment [7], in [18] and in [8] was “inactive” throughout. Also, the call in [5] was inactive. In addition, in [19], the max response is -1.17%.
For `C[N+]1(C)CCc2cc3c(cc2[C@H]1[C@@H]1OC(=O)c2c1ccc1c2OCO1)OCO3`, the Potency result in experiment [10], in experiment [12] and in experiment [14] was “inactive” throughout. Further, the molecule was classed as inactive in experiment [11], in experiment [13], in [15] and in [16].
Regarding `C[C@H]1CC[C@@H]2[C@@H](C)[C@H]3[C@H](C[C@H]4[C@@H]5CC=C6CC(O[C@@H]7O[C@H](CO)[C@H](O)[C@H](O[C@@H]8O[C@H](CO)[C@@H](O)[C@H](O)[C@H]8O)[C@H]7O[C@H]7O[C@@H](C)[C@H](O)[C@@H](O)[C@H]7O)CC[C@]6(C)[C@H]5CC[C@]34C)N2C1` (stereo partly specified), the Potency in experiment [3] was 33.5 µM (active); in experiment [4], 33.5 µM (active); in [7], 13.3 µM (active); in experiment [8], 18.8 µM (active). In addition, the molecule was classed as inactive in experiment [5]. For the same molecule, in experiment [6], the activation was -8.71%. Also, the Potency entry in [18] is “inactive”.
As to `N[C@@H](Cn1ccc(=O)[nH]c1=O)C(=O)O`, the Potency result in experiment [10], in experiment [12] and in experiment [14] was “inactive” each time. Moreover, the molecule was classed as inactive in experiment [11], in [13], in [15] and in experiment [16].
Turning to `C[C@H](N)Cc1cccc(C(F)(F)F)c1`, the Potency entry in experiment [10], in experiment [12] and in experiment [14] was “inactive” throughout. Further, the outcome in experiment [11], in [13], in experiment [15] and in experiment [16] was inactive.
